A selection: hits, their analogues and other compounds. The true share with any hit is near 1.8%.
GSIS activator – GLuc luminescence reporter in INS-1E cells, primary screen for activators of glucose-dependent secretion of insulin. INS-1E GLuc reporter insulin secretion, 2-3 h. activation, % at 16.6 µM. actives 0.61% (n = 370,000). AID 743287;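 active means lowest replicate activation of at least 40%, so every replicate reaches that level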;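 further: 0% = median of neutral control wells and 100% = median of IBMX positive control wells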
ABCB6 inh MLPCN – blocks the human ABCB6 transporter | Q9NP58 | K562-ABCB6 porphyrin accumulation, flow cytometry, 1 h; hits give low values | fluorescence ratio to DMSO, % at 10 µM | actives 0.19% (n = 360,000);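 active means fluorescence ratio to DMSO below 75%, the collection mean minus 3 SD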;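 further: signal is porphyrin accumulated inside mitochondria; 100% equals median channel fluorescence of DMSO control wells; lower ratio means ABCB6 inhibition with less porphyrin fluorescence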
Target sequence (Q9NP58 whole entry, looked up): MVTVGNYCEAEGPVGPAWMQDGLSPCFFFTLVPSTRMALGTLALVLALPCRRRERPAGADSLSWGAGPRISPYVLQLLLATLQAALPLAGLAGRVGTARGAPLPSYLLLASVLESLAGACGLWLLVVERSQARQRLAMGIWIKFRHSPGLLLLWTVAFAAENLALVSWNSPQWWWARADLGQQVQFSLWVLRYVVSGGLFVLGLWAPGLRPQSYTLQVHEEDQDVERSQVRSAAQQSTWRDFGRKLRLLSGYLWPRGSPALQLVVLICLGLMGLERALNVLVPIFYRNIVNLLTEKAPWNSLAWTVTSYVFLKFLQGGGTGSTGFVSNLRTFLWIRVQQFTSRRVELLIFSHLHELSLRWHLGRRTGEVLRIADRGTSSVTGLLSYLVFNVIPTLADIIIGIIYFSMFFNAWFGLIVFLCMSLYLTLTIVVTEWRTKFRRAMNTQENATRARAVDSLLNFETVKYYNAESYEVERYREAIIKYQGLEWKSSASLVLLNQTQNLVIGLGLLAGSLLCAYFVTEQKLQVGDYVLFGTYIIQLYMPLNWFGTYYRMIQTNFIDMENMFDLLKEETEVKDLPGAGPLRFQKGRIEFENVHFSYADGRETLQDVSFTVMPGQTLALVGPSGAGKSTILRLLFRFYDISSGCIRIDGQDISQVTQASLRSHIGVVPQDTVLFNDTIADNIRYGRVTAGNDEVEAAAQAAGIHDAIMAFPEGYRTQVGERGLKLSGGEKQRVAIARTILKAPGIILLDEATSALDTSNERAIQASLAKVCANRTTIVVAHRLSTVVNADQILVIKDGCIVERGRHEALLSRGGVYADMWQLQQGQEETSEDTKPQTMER
ARNT-TACC3 inh – disrupts binding between human ARNT and TACC3; Q9Y6A5; AlphaScreen His-ARNT PAS-B/GST-TACC3 binding, luminescence; TACC3 fragment carries E629A point mutation; inhibition, % at 9.99 µM; actives 0.66% (n = 390,000);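 active means mean inhibition of replicates at least 50% and at least half of replicates each reaching 50%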;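 further: 0% = complete ARNT plus TACC3 wells and 100% = ARNT alone without TACC3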
NRP1-CendR mod – modulators of CendR peptide binding to human neuropilin-1 | O14786 | FAM-RPARPAR peptide binding to NRP-1, fluorescence polarization | inhibition, % at 25 µM | actives 0.85% (n = 360,000);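 active means inhibition or corrected inhibition above about 18%, plus a signal ratio from 0.5 to 1.5, limit read from the data, passing the limit was not always enough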
hiPSC survival – hiPSC single-cell survival enhancement; ATPlite luminescence; 100% = ROCK inhibitor wells, 0% = DMSO; survival enhancement, % at 20 µM; actives 0.044% (n = 360,000); in the data active means survival enhancement above about 18%;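 further: cells exposed to compounds for 16 hours before the ATP read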
* marks the source's active call; other numbers are inactive results; nt = not tested or not shown.

SMILES	GSIS activator	ABCB6 inh MLPCN	ARNT-TACC3 inh	NRP1-CendR mod	hiPSC survival
O=C(O)c1ccc(-n2nnnc2SCc2ccccc2Br)cc1	48*	100	-1	-7	0
Cc1ccc(-c2ccc(C3[C@@H]4CN(S(=O)(=O)c5ccc(C)cc5)C[C@H]3N4)cc2)cc1 (stereo not given in full)	71	nt	nt	nt	nt
CCCc1c(C)c2c(C)[nH]nc2oc1=O	nt	99	-1	-9	-2
Cc1ccc(-c2cnc3c(c2)C(=O)N([C@H](C)CO)C[C@@H](C)[C@@H](CN(C)C(=O)c2ccccc2)O3)cc1	-7	nt	5	nt	nt
O=C(NCc1cc(C(F)(F)F)cc(C(F)(F)F)c1)C1CC(c2ccccc2F)=NO1 (stereo not given)	-8	96	-9	28*	6
Cc1ccc(NC(=O)C(C)N2C(=O)c3ccccc3C2=O)cc1 (stereo not given)	nt	96	-1	27*	-1
COc1cc(CNCc2ccccn2)ccc1OCc1ccc(Cl)c(Cl)c1	6	96	42	5	0
CCOC(=O)c1ccc(NC(=O)c2ccc(NS(C)(=O)=O)cc2)cc1	0	94	-5	-21	-2
CCCc1nc2n[nH]c(N)c2c2c1COC(C)(C)C2	49*	96	-7	-10	2
COc1ccc(/C(O)=C2/C(=O)C(=O)N(CCCC(=O)O)C2c2ccc(OC)c(OC)c2)cc1 (stereo not given)	nt	101	-2	-6	-3
Oc1c(CN2CCc3ccccc3C2)cc(Cl)c2cccnc12	nt	93	58*	-22	0
O=C(CSc1nnc(CNC(=O)c2ccc(F)cc2)o1)NCc1ccccc1	9	100	-2	8	0
CCCC(=O)N1CC2(C1)CN(C(=O)CN1CCOCC1)[C@@H](CO)c1c2c2ccc(OC)cc2n1C	14	nt	nt	nt	nt
Cc1cc(C)n(-c2nc(NCCN(C)C)c3c4c(sc3n2)CCCC4)n1	53*	101	15	0	0
Oc1ccc(NC(=S)N=Nc2c(O)[nH]c3ccccc23)cc1	-7	100	67*	3	2
COc1ccc(-c2ccc(SCC(=O)Nc3cc(C)on3)nn2)cc1OC	57*	100	1	-4	4
Cc1ccc(CNC(=O)CCCC(=O)Nc2cc(C)on2)cc1	1	100	0	0	-2
Cc1ccc(NC(=O)CCC(=O)N2CCN(S(=O)(=O)c3ccc(C)cc3)CC2)cc1	-34	99	-2	45*	4
c1ccc(-c2nc(NCC3CC3)nc3ccsc23)cc1	78*	94	nt	2	7
COc1cc(CC(CC(=O)O)CC(C)OCc2ccccc2)cc(OC)c1 (stereo not given)	nt	97	-12	-9	20*
C[C@H]1CN(C)C(=O)c2cccnc2O[C@@H]1CN(C)C	8	nt	nt	nt	nt
CCN1c2ccccc2-c2nc3ccccc3n2C1c1ccccn1 (stereo not given)	nt	101	-8	39*	3
O=C(N/N=C/c1ccccc1O)c1cc[n+]([O-])cc1	4	96	63*	10	0
COc1cccc(NC(=O)CSc2ccc3nnc(CCNC(=O)c4ccccc4)n3n2)c1	-9	96	-2	20*	0
O=C1CNC[C@@H]2[C@@H](c3ccc(C#Cc4cccnc4)cc3)[C@@H](CO)N12	4	nt	nt	nt	nt
SMILES	GSIS activator	ABCB6 inh MLPCN	ARNT-TACC3 inh	NRP1-CendR mod	hiPSC survival
COc1ccc(-c2cc(NC=O)c3ncc(-c4ccc(OC)c(OC)c4)n3c2)cc1	52*	135	nt	-57	-1
CCN1CCN(C(c2cc3cccc(C)c3[nH]c2=O)c2nnnn2Cc2ccccc2)CC1 (stereo not given)	nt	80	10	39*	2
COc1cc(CNC(C)(C)CO)cc(Br)c1OCc1ccc(Cl)cc1Cl	176*	94	7	6	-3
C[C@H](CO)N1C[C@H](C)[C@H](CN(C)S(=O)(=O)c2ccc(F)cc2)Oc2ccc(NC(=O)CCCCCC(=O)Nc3ccccc3N)cc2C1=O	-13	nt	nt	nt	nt
O=C(N/N=C/c1c(O)ccc2ccccc12)c1cccnc1	-22	105	59*	-135	0
CCCNC(=O)Nc1ccc2c(c1)C(=O)N(C)C[C@H](OC)[C@@H](C)CN(C(=O)CC)[C@@H](C)CO2	15	nt	-11	nt	nt
NC(=O)c1sc2nc3c(c(-c4cccnc4)c2c1N)CCC3	nt	91	28	1	0
CCOC(=O)C1=C(C)NC(=O)NC1c1cn(-c2ccccc2)nc1-c1cccs1 (stereo not given)	nt	100	1	-6	-1
CCCCCCCCC[n+]1cccc2c3ccccc3ccc21	nt	92	-9	33*	-1
Cc1csc(=O)n1CCC(=O)OCC(=O)Nc1ccc(C(N)=O)cc1	25	105	0	23*	0
Cc1cc(=O)oc2cc(NS(=O)(=O)c3ccccc3)ccc12	-4	97	-1	13	1
CO[C@H]1CN(C)C(=O)c2ccc(NC(=O)NC(C)C)cc2OC[C@@H](C)N(C(=O)CN(C)C)C[C@@H]1C	-3	nt	-7	nt	nt
Brc1ccc(-c2ccc(CNCc3ccccn3)o2)cc1	36	95	3	-14	1
COc1ccccc1CSc1nc2c(c(=O)n(C)c(=O)n2C)n1C	41*	98	4	8	0
C[C@@H]1CN([C@H](C)CO)C(=O)c2cccc(NC(=O)Nc3ccc4c(c3)OCO4)c2O[C@H]1CN(C)C(=O)Nc1cccc2ccccc12	-5	nt	nt	nt	nt
O=C(CC1CC1)N1[C@H](CO)[C@@H](c2ccccc2)C12CN(Cc1cc(F)ccc1F)C2	-7	nt	nt	nt	nt
Cn1c(COc2ccc(C(=O)O)cc2)nc2ccccc21	4	94	-7	14	-1
O=C(c1cccnc1)N(Cc1ccccc1)c1ccccc1	117*	103	-3	-2	1
CCCNC(=O)N1CC2(CN(S(=O)(=O)c3cccc(OC)c3)C2)c2c(n(C)c3cc(OC)ccc23)[C@H]1CO	5	nt	nt	nt	nt
CC(C)(C)c1ccccc1OCC(O)CN1CCN(c2ccccn2)CC1 (stereo not given)	63*	96	6	-4	0
C=CCNC(=S)NNC(=O)c1cccn(Cc2ccc(Cl)cc2)c1=O	-23	90	52*	2	2
COc1cnc(-c2ccccn2)nc1Sc1ccc(F)cc1	-5	103	46*	8	0
C[C@H]1CN([C@@H](C)CO)C(=O)c2cc(NC(=O)Cc3cn(C)c4ccccc34)ccc2O[C@@H]1CN(C)Cc1ccncc1	-5	nt	-2	nt	nt
COc1ccc(C2=Nn3c(nnc3-c3cccnc3)SC2)cc1OC	nt	97	10	-6	0
CCN(CC)C(=O)n1c(Cc2ccccc2)nc2ccccc21	48*	93	-14	0	0
